# Test results from publication PMC4102417.
# Test system: murine 3T3 fibroblasts
# Experiment: primary screen, percent viability or growth; higher = less effect of the substance
# Method: Similarly, for measuring the cytotoxicity concentration (CC50) for 3T3 fibroblast cells, cultures were incubated with drugs for 72 hours and developed using Alamar Blue (Alamar Biosciences Inc, Sacramento, CA) as previously described.
row,SMILES,Mammalian (3T3) cell % growth at 10 uM
1,COc1ccc2cc3[n+](cc2c1OC)CCc1cc2c(cc1-3)OCO2,75.8%
2,C=C1C(=O)C23C(O)C1CCC2C12COC3(O)C(O)C1C(C)(C)CCC2O (stereo not shown),0.2%
3,CC1CCC2(NC1)OC1CC3C4CCC5CC(O)CCC5(C)C4CCC3(C)C1C2C.Cl (stereo not shown),100%
4,C[C@H]1CC[C@]2(NC1)O[C@H]1C[C@H]3[C@@H]4CC[C@H]5C[C@@H](O[C@@H]6O[C@H](CO)[C@H](O[C@@H]7O[C@H](CO)[C@@H](O)[C@H](O[C@@H]8OC[C@@H](O)[C@H](O)[C@H]8O)[C@H]7O[C@@H]7O[C@H](CO)[C@@H](O)[C@H](O)[C@H]7O)[C@H](O)[C@H]6O)CC[C@]5(C)[C@H]4CC[C@]3(C)[C@H]1[C@@H]2C,0.1%
5,CNCCC=C1c2ccccc2CCc2ccccc21,100%
6,CCOc1ccc(Cc2nccc3cc(OCC)c(OCC)cc23)cc1OCC,95.1%
7,O=C(O)/C=C/c1ccc(O)c(O)c1,2.5%
8,Nc1nc(=S)c2[nH]cnc2[nH]1,98.3%
9,COc1ccc(-c2cc(=O)c3ccccc3o2)cc1,100%
10,Oc1ccc(Cl)c2cccnc12,49.7%
11,CCCCCCCCCCCCCC(=O)O[C@@H]1[C@@H](C)[C@@]2(O)[C@@H](C=C(CO)C[C@]3(O)C(=O)C(C)=C[C@@H]23)[C@@H]2C(C)(C)[C@]12OC(C)=O,89.2%
12,Cc1nc2ccccn2c(=O)c1CCN1CCC(C(=O)c2ccc(F)cc2)CC1,91.6%
13,COc1ccc(-c2cc(=O)c3ccccc3o2)cc1OC,86.4%
14,Nc1nc(N)c2nc(-c3ccccc3)c(N)nc2n1,72.7%
15,Cc1cc(/C=C/c2ccc3cc(N(C)C)ccc3[n+]2C)c(C)n1-c1ccccc1.O=C([O-])c1cc2ccccc2c(Cc2c(O)c(C(=O)O)cc3ccccc23)c1O,50%
16,CC(=O)OC1CCC2(C)C3=C(CCC2C1(C)C)C1(C)CCC(C(C)CCC=C(C)C)C1(C)CC3 (stereo not shown),87.6%
17,Cc1ccc(C(=O)C(C)CN2CCCCC2)cc1 (stereo not shown),0.2%

row,SMILES,Mammalian (3T3) cell % growth at 10 uM
1,COC(=O)c1cc(O)c(=O)c2c(O)c(O)ccc2c1,92.2%
2,CC[C@H](C)C(=O)O[C@H]1CCC=C2C=C[C@H](C)[C@H](CC[C@@H]3C[C@@H](O)CC(=O)O3)[C@H]21,2.9%
3,O=c1c(O)c(-c2ccccc2)oc2ccccc12,85.7%
4,CC(C)=CCc1c2c(c3occ(-c4ccc(O)c(O)c4)c(=O)c3c1O)C=CC(C)(C)O2,4.1%
5,O[C@H]1[C@H]2c3cc4c(cc3CN3CCC(=C[C@@H]1O)[C@H]23)OCO4,29.6%
6,N[C@H](C(=O)O)[C@@H]1CC(Cl)=NO1,48.2%
7,Nc1ccn([C@@H]2O[C@H](CO)[C@@H](O)[C@@H]2O)c(=O)n1,48.4%
8,CN(C)CC/C=C1/c2ccccc2Sc2ccc(Cl)cc21,97.1%
9,CCCOc1ccc2nc(NC(=O)OC)[nH]c2c1,52.8%
10,COC(=O)CCC(C)C1CCC2C3C(O)CC4CC(O)CCC4(C)C3CC(O)C12C (stereo not shown),81%
11,Cc1cc2nc3c(=O)[nH]c(=O)nc-3n(C[C@H](O)[C@H](O)[C@H](O)CO)c2cc1C,0.9%
12,COc1ccc2c(c1)OC/C(=C/c1ccc(OC)c(O)c1)C2=O,8.8%
13,C=CC(C1=CC(=O)C(OC)=CC1=O)c1ccc(O)cc1 (stereo not shown),94.8%
14,Oc1ccc2c(c1)O[C@H](c1ccc(O)c(O)c1)[C@@H](O)C2,97.8%
15,CCCCCCCC/C=C/CCCCCCCCOP(=O)([O-])OCC[N+](C)(C)C,93.7%
16,Oc1cc2c(cc1O)C1c3ccc(O)c(O)c3OCC1(O)C2 (stereo not shown),100%
17,CC1(C)C=CC(=O)C2(C)C1CC(=O)C1(C)C2CCC2(C)C(c3ccoc3)OC(=O)C3OC321 (stereo not shown),100%
